From PubChem BioAssay (NCI) come the findings set out here.

SMILES strings stand for the structures. About 83,000 compounds went through this panel and 20% of them were active in at least one assay; those are over-represented in the sample as a whole.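 Method: cells in 96-well plates; compound added at one concentration; 48 h incubation; percent growth measured; values under 10 scored active.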 Unmarked numbers belong to inactive results. Active and inactive are the calls of the source.

Among the test systems are NCI-H23 lung; NCI-H226 lung; NCI-H322M lung; HOP-62 NSCLC; NCI-H460 lung; HOP-92 NSCLC; NCI-H522 lung; A549/ATCC NSCLC; 786-0 renal; COLO 205 colon; DU-145 prostate; K-562 leukemia; MALME-3M melanoma; MDA-MB-231 breast; RXF 393 renal; SF-268 CNS; SF-295 CNS; SF-539 CNS; UACC-257 melanoma; M14 melanoma.
Common to all, as to assay: NCI-60 one-dose screen, 48 h (100 = growth as untreated, 0 = no growth, -100 = all killed)
Details in all cases: 10 µM unless noted

For `COc1ccccc1NC(=O)OCC12COCN1COC2`, the growth with NCI-H23 lung is 100%; in the test with NCI-H226 lung, 99%; in the test on NCI-H322M lung, 107%; in the test with HOP-62 NSCLC it was 104%; in the test with NCI-H460 lung, 104%; with HOP-92 NSCLC, 105%. The growth in the test on NCI-H522 lung was 100%; in the test with A549/ATCC NSCLC it was 92.9%; in the test with 786-0 renal, 103%; in the test on COLO 205 colon, 108%; in the test on DU-145 prostate, 112%; in the test on K-562 leukemia, 104%. In addition, the growth in the test with MALME-3M melanoma was 103%; with MDA-MB-231 breast it was 102%; in the test on RXF 393 renal, 108%; in the test with SF-268 CNS, 106%; in the test on SF-295 CNS it was 103%; in the test on SF-539 CNS it was 103%. Besides, the growth with UACC-257 melanoma was 89.9%; in the test on M14 melanoma, 104%.

In the case of `CC(C)[C@H](CN)NC[C@H](C)NS(=O)(=O)c1ccc(C(C)(C)C)cc1`, the growth is 97% in the test on NCI-H23 lung; 74.2% in the test with NCI-H226 lung; 101% with NCI-H322M lung; 94.6% in the test on HOP-62 NSCLC; 100% in the test with NCI-H460 lung; 71.9% in the test on HOP-92 NSCLC. Also, the growth with NCI-H522 lung is 96.2%; with A549/ATCC NSCLC, 98.7%; in the test with 786-0 renal, 90.3%; in the test on COLO 205 colon, 105%; with DU-145 prostate it was 105%; with K-562 leukemia, 85.7%. For the same compound, the growth in the test on MALME-3M melanoma is 97.8%; with MDA-MB-231 breast it was 117%; in the test with RXF 393 renal, 89.9%; with SF-268 CNS, 93.5%; in the test with SF-295 CNS it was 104%; in the test with SF-539 CNS it was 96.9%. Moreover, the growth in the test on UACC-257 melanoma is 96.4%; in the test with M14 melanoma it was 97.3%.

For the compound `CC1(C)CC[C@]2(C(=O)N3CCNCC3)CC[C@]3(C)C(=CC[C@@H]4[C@@]5(C)CCC(=O)C(C)(C)[C@@H]5CC[C@]43C)[C@@H]2C1`, the growth is 103% in the test with NCI-H23 lung; 99.4% in the test on NCI-H226 lung; 108% in the test with NCI-H322M lung; 97.3% in the test with HOP-62 NSCLC; 109% in the test with NCI-H460 lung; 109% with HOP-92 NSCLC. For the same compound, the growth is 94.5% with NCI-H522 lung; 102% in the test with A549/ATCC NSCLC; 102% with 786-0 renal; 105% in the test with COLO 205 colon; 109% with DU-145 prostate; 109% in the test with K-562 leukemia. The growth in the test with MALME-3M melanoma is 112%; in the test with MDA-MB-231 breast, 112%; with RXF 393 renal it was 115%; in the test on SF-268 CNS, 100%; with SF-295 CNS it was 99.5%; in the test with SF-539 CNS, 101%. Besides, the growth is 106% with UACC-257 melanoma and 109% in the test with M14 melanoma.

Regarding `CN(C)c1ccc(/C=C(\C#N)c2nc3ccccc3n2C)cc1`, the growth in the test on NCI-H23 lung was 58.9%; in the test with NCI-H226 lung, 77.8%; in the test on NCI-H322M lung it was 46.5%; in the test with HOP-62 NSCLC, 89.7%; with NCI-H460 lung, 13.8%; in the test on HOP-92 NSCLC, 86.4%. Moreover, the growth in the test on NCI-H522 lung is 3.96% (active); in the test on A549/ATCC NSCLC, 31%; with 786-0 renal, 47.4%; in the test with COLO 205 colon, 19.4%; with DU-145 prostate, 25.7%; with K-562 leukemia, 32%. In addition, the growth in the test on MALME-3M melanoma was 61.7%; in the test on MDA-MB-231 breast it was 48.8%; with RXF 393 renal, 3.51% (active); in the test on SF-268 CNS, 52.6%; in the test on SF-295 CNS, 13.1%; with SF-539 CNS it was 11.6%. Further, the growth was 43.9% with UACC-257 melanoma and 34.4% in the test with M14 melanoma.

Regarding `COc1c(B(O)O)cccc1-c1nc2ccc3[nH]ncc3c2c2c1CCCC2`, the growth with NCI-H23 lung was 15.5%; in the test with NCI-H226 lung, -10.6% (active); with NCI-H322M lung, 16%; in the test with HOP-62 NSCLC it was 7.22% (active); in the test on NCI-H460 lung, 8.49% (active); with HOP-92 NSCLC, 32.8%. Besides, the growth is 15.1% in the test on NCI-H522 lung; 8.01% (active) in the test on A549/ATCC NSCLC; 25.9% in the test on 786-0 renal; 4.2% (active) in the test on COLO 205 colon; 11.1% in the test on DU-145 prostate; 38.5% in the test on K-562 leukemia. Besides, the growth is 82.6% in the test on MALME-3M melanoma; 25.2% in the test with MDA-MB-231 breast; -15.8% (active) in the test on RXF 393 renal; 23.2% in the test with SF-268 CNS; 34.8% in the test on SF-295 CNS; 0.769% (active) in the test on SF-539 CNS. Besides, the growth in the test on UACC-257 melanoma is 34%; with M14 melanoma, 58.1%.

For `CCCc1n(Cc2ccc3ccccc3c2)c2ccccc2[n+]1Cc1ccc2ccccc2c1`, the growth was -12.9% (active) in the test on NCI-H23 lung; -4.44% (active) in the test with NCI-H226 lung; 4.72% (active) with NCI-H322M lung; -55.4% (active) in the test on HOP-62 NSCLC; -76.1% (active) in the test with NCI-H460 lung; -48.1% (active) in the test with HOP-92 NSCLC. In addition, the growth in the test with NCI-H522 lung was -60.2% (active); with A549/ATCC NSCLC, -19.4% (active); in the test on 786-0 renal, -85.2% (active); in the test on COLO 205 colon, -77% (active); with DU-145 prostate, 2.32% (active); in the test on K-562 leukemia, -70.8% (active). For the same compound, the growth in the test with MALME-3M melanoma is -63% (active); with MDA-MB-231 breast it was -71.7% (active); in the test with RXF 393 renal, -79.3% (active); with SF-268 CNS, -49.7% (active); in the test on SF-295 CNS, -59.8% (active); with SF-539 CNS, -34.5% (active). The values for the growth with UACC-257 melanoma and in the test on M14 melanoma were -49.9% (active) and -72% (active), respectively.

In the case of `COc1ccc(-c2nc(-c3ccccc3OCc3ccccc3OC)nc(C)c2C(C)=O)cc1`, the growth with NCI-H23 lung is 74.8%; in the test with NCI-H226 lung, 81.5%; in the test with NCI-H322M lung, 94.7%; in the test on HOP-62 NSCLC, 91.5%; with NCI-H460 lung it was 80.6%; in the test with HOP-92 NSCLC, 71.2%. Also, the growth with NCI-H522 lung was 78.3%; in the test with A549/ATCC NSCLC it was 79.7%; in the test on 786-0 renal, 91.3%; with COLO 205 colon it was 86.7%; in the test with DU-145 prostate, 92.8%; in the test on K-562 leukemia, 81.6%. Moreover, the growth in the test on MALME-3M melanoma was 92.5%; in the test with MDA-MB-231 breast, 64.3%; in the test with RXF 393 renal it was 92.6%; in the test on SF-268 CNS, 94.7%; in the test on SF-295 CNS, 91.8%; in the test with SF-539 CNS it was 101%. For the same compound, the values for the growth in the test on UACC-257 melanoma and in the test on M14 melanoma were 96% and 84.2%, respectively.

On to `COc1cc2nccc(Oc3ccc(NC(=O)C4(C(=O)Nc5ccc(F)cc5)CC4)cc3)c2cc1O`, for which the growth was 57.4% in the test on NCI-H23 lung; 67.1% with NCI-H226 lung; 87.7% in the test on NCI-H322M lung; 57.6% in the test on HOP-62 NSCLC; 48.1% in the test with NCI-H460 lung; 33.4% with HOP-92 NSCLC. For the same compound, the growth with NCI-H522 lung is 68%; with A549/ATCC NSCLC it was 56.4%; in the test on 786-0 renal, 96.2%; with COLO 205 colon it was 91%; in the test on DU-145 prostate, 77.7%; with K-562 leukemia, 9.3% (active). Moreover, the growth in the test with MALME-3M melanoma is 64%; with MDA-MB-231 breast it was 71%; in the test with RXF 393 renal it was 58.5%; in the test with SF-268 CNS, 65.8%; with SF-295 CNS, 35.2%; with SF-539 CNS it was 24.5%. For the same compound, the growth in the test with UACC-257 melanoma was 71.5%; with M14 melanoma, 49.5%.
